{"source": "PubChem BioAssay (NCATS)", "note": "Results filed as inconclusive are left out. Calls of active or inactive are those of the source. Calls follow the shape of the dose curve; as a rule, active = well fitted inhibition curve with a large enough effect; inconclusive = small, poorly fitted or top-dose-only effect; inactive = no such curve, though single readings can be large or run the other way. Potency is read from the fitted curve at half-maximal effect.", "data": [{"assay": "qHTS to identify inhibitors of the type 1 interferon - major histocompatibility complex class I in skeletal muscle: primary screen against the NCATS Mechanism Interrogation Plate v5.0 (MIPE) Libary (AID 1347411); also: nearly all actives have a fitted effect of over 65% in size", "conditions": "iHSKM cells + IFN-b, HiBiT-tagged MHC-I luminescence, 24 h; series mostly up to 45.8 µM", "excerpt": "Assay Submitter (PI): Travis B. Kinder Ph.D. & James Inglese Ph.D.\nAssay Development and Screening Technology Laboratory (ADST)\nNational Center for Advancing Translational Sciences (NCATS), Rockville, MD\nNational Institute of Health (NIH), Bethesda, Maryland\nIdiopathic inflammatory myopathies, collectively referred to as myositis, are a group of rare autoimmune diseases characterized by skeletal muscle inflammation, weakness, and usually accompanied by systemic pathologies of the skin, lungs, or vasculature. Current immunosuppressive therapies and glucocorticoids are often not curative and are accompanied by harsh side effects, especially in children with juvenile myositis. We initiated a drug repurposing and development program to identify more targeted, less toxic therapeutics to treat myositis. Although its cause is not known, muscle from a subset of patients have an abundance of the inflammatory type 1 interferon (IFN) and a down-stream product major histocompatibility complex class I (MHC class I), which are both thought to contribute to damage and weakness. We conducted quantitative high throughput screening on 6,576 compounds (4,679 unique) through a series of cell-based assays to identify those that inhibit the IFN-stimulated expression of MHC class I in muscle precursor cells (myoblasts). The compound identification and evaluation strategy utilized a primary screen with reporter-tagged MHC class I in genome-engineered myoblasts, ATP content counter screen for viability, HLA-ABC immunofluorescence secondary screen, and HLA-B RT-qPCR tertiary screen.\nThe primary screen utilized CRISPR/Cas9 genome-engineering of immortalized human myoblasts, C25cl48, where a pro-luminescent reporter HiBit was fused to the C-terminus of endogenous MHC class I allele HLA-B*08:01 (HLA-B HiBit myoblasts). HiBit is an 11 amino acid fragment of NanoLuc luminescent reporter (Promega Corporation), and when complexed to the larger LgBit fragment, the reconstituted enzyme produces light in the presence of furimazine substrate (Schwinn et al., 2018). Briefly, HLA-B HiBit myoblasts were plated into 1536-well plates, treated with 4.0 ng/ml human IFN-beta and 2,480 compounds from the NCATS Mechanism Interrogation Plate v5.0 (MIPE5.0) in an 11-point, 1:3 titration with a high final concentration of 46 uM. After 24 hrs of treatment, cells were assayed by Nano-Glo HiBiT Lytic Detection System (Promega) and luminescence measured by a ViewLux 1430 Ultra HTS (Perkin Elmer).\nSchwinn MK, Machleidt T, Zimmerman K, Eggers CT, Dixon AS, Hurst R, Hall MP, Encell LP, Binkowski BF, Wood K V. 2018. CRISPR-Mediated Tagging of Endogenous Proteins with a Luminescent Peptide. ACS Chem Biol 13:467-474. doi:10.1021/acschembio.7b00549\nPROTOCOL TABLE (as described by Inglese et al., 2007)\nSEQUENCE No. (e.g., 1, 2, 3, etc.); […] (e.g., Cells, Incubation, Reagent, etc.); VALUE; DESCRIPTION\n1a; Cells; 5 uL; Use a Multidrop Combi (Thermo Scientific) to seed 300 cells/well into 24 Greiner 1536 well white/solid bottom, high base, TC plates in 5 ul/well of iHSKM growth medium (GM) without dexamethasone into columns 1+2. Add metal lids with gas-exchange holes\n1b; Cells; 5 uL; Use a Multidrop Combi (Thermo Scientific) to seed 300 cells/well into 24 Greiner 1536 well white/solid bottom, high base, TC plates in 5 ul/well of iHSKM GM without dexamethasone + 4 ng/ml IFN-b into columns 3 - 48. Add metal lids with gas-exchange holes\n2; Incubate; 1 hr; Incubate at 37 C, 5% CO2, 95% RH\n3; Compounds; 23 nl; Use Pin Tool (Wako) to transfer DMSO control, ruxolitinib IFN-b inhibitor control [High Concentration = 80 uM final, 16-pt, 1:2 in duplicate], and library compounds in DMSO\n4; Incubate; 24 hrs; Incubate at 37 C, 5% CO2, 95% RH\n5; Dispense; 2.5 ul; Use BioRAPTR FRD (Beckman Coulter) to add HiBit lytic reagent\n6; Incubate; 10 min; Incubate in the dark at ambient temperature for lysis\n7; Detector; 5 sec; Measure luminescence with ViewLux 1430 Ultra HTS (Perkin Elmer). […]", "values": [{"compound": "Cc1cn2cc(C(=O)N(C)CCO)cc(N[C@@H]3CCOc4cccc(C)c43)c2n1", "Potency": "inactive"}, {"compound": "C[C@@H](Oc1cc(-c2cnn(C3CCNCC3)c2)cnc1N)c1c(Cl)ccc(F)c1Cl", "Potency": "14.7 µM (active)"}, {"compound": "CC(C)c1noc(N2CCC(COc3ccc(-c4ccc(S(C)(=O)=O)cc4)nc3)CC2)n1", "Potency": "inactive"}, {"compound": "COc1ccc(CC2c3cc(OC)c(OC)cc3CC[N+]2(C)CCC(=O)OCCCCCOC(=O)CC[N+]2(C)CCc3cc(OC)c(OC)cc3C2Cc2ccc(OC)c(OC)c2)cc1OC", "note": "(stereo not given)", "Potency": "inactive"}, {"compound": "C[C@@H]1CN(CC(=O)Nc2ccc3c(c2)Cc2cccc(-c4cc(=O)cc(N5CCOCC5)o4)c2S3)C[C@H](C)O1", "Potency": "inactive"}, {"compound": "CNC(=O)CN1CCC(Oc2cc3c(Nc4cccc(Cl)c4F)ncnc3cc2OC)CC1", "Potency": "inactive"}, {"compound": "O=C(NC1CCNCC1)c1[nH]ncc1NC(=O)c1c(Cl)cccc1Cl", "Potency": "0.262 µM (active)"}, {"compound": "Nc1cccc(-c2cc3c(Oc4cccc(O)c4)ncnc3[nH]2)c1", "Potency": "13.1 µM (active)"}, {"compound": "CC(=O)c1c(C)c2cnc(Nc3ccc(N4CCNCC4)cn3)nc2n(C2CCCC2)c1=O", "Potency": "14.7 µM (active)"}, {"compound": "C[C@@]12O[C@@H](C[C@]1(O)CO)n1c3ccccc3c3c4c(c5c6ccccc6n2c5c31)CNC4=O", "Potency": "0.739 µM (active)"}, {"compound": "Fc1cc(-c2cccc3ncc(-c4cnn(C5CCNCC5)c4)nc23)cc(F)c1CN1CCOCC1", "Potency": "11.7 µM (active)"}, {"compound": "CCOC(=O)C1=C(C)NC2=C(C(=O)CC(C)(C)C2)C1c1ccc(-c2ccccc2)cc1", "note": "(stereo not given)", "Potency": "3.3 µM (active)"}, {"compound": "Cc1cc(CN2CCN(c3c(Br)cnc4nc(-c5ccc(N6CCN(C)CC6)cc5)[nH]c34)CC2)no1", "Potency": "6.58 µM (active)"}, {"compound": "C[C@@H](Oc1cc(-n2cnc3ccc(CN4CCN(C)CC4)cc32)sc1C(N)=O)c1ccccc1C(F)(F)F", "Potency": "20.8 µM (active)"}, {"compound": "CC(C)c1nn(-c2c(Cl)cccc2Cl)c2nc(Cc3ccc(OCCO)cc3)[nH]c(=O)c12", "Potency": "0.0294 µM (active)"}, {"compound": "CC(C)C[C@H](NC(=O)CNC(=O)c1cc(Cl)ccc1Cl)B(O)O", "Potency": "0.104 µM (active)"}, {"compound": "COc1ccc(F)c(F)c1C(=O)c1cnc(NC2CCN(S(C)(=O)=O)CC2)nc1N", "Potency": "2.94 µM (active)"}, {"compound": "CC1(C)CCC(c2ccc(Cl)cc2)=C(CN2CCN(c3ccc(C(=O)NS(=O)(=O)c4ccc(N[C@H](CCN5CCOCC5)CSc5ccccc5)c(S(=O)(=O)C(F)(F)F)c4)cc3)CC2)C1", "Potency": "inactive"}, {"compound": "Cc1c(NC(=O)OC[C@@H]2COCCN2)cn2ncnc(Nc3ccc4c(cnn4Cc4cccc(F)c4)c3)c12", "Potency": "inactive"}, {"compound": "Nc1ccccc1NC(=O)c1ccc(CNc2nccc(-c3cccnc3)n2)cc1", "Potency": "7.39 µM (active)"}, {"compound": "Cc1c(Cn2c(C)nc3c(C(=O)O)cc(N4CCOCC4)cc32)cccc1C(F)(F)F", "Potency": "inactive"}, {"compound": "COc1cccc(-c2ccc(NC(=O)C3=C(C(=O)O)CCC3)c(F)c2)c1", "Potency": "inactive"}, {"compound": "CC(C)c1cc(-c2n[nH]c(=O)n2-c2ccc3c(ccn3C)c2)c(O)cc1O", "Potency": "0.0262 µM (active)"}, {"compound": "O=C(O)c1ccc2c(c1)nc(Nc1cccc(Cl)c1)c1ccncc12", "Potency": "16.5 µM (active)"}, {"compound": "CN1CCN(Cc2ccc(NC(=O)Nc3ccc(Oc4cc(NC(=O)C5CC5)ncn4)cc3)cc2C(F)(F)F)CC1", "Potency": "0.415 µM (active)"}, {"compound": "Cc1ccc(-c2ncn(-c3ccc(Nc4nccc(-c5cccc(N6CCOCC6)c5)n4)cc3)n2)cn1", "Potency": "0.829 µM (active)"}, {"compound": "CNC(=O)c1nn(C)c2c1C(C)(C)Cc1cnc(Nc3ccc(N4CCN(C)CC4)cc3)nc1-2", "Potency": "5.23 µM (active)"}, {"compound": "CN1c2cc(O)c(N=NC(N)=O)cc2CC1S(=O)(=O)O", "note": "(stereo not given)", "Potency": "inactive"}, {"compound": "OCc1ccc(-c2ccc(-c3ccc(CO)s3)o2)s1", "Potency": "33 µM (active)"}, {"compound": "Nc1nc(NCCNc2ncc(-n3ccnc3)c(-c3ccc(Cl)cc3Cl)n2)ccc1[N+](=O)[O-]", "Potency": "14.7 µM (active)"}, {"compound": "CC(C)(C)c1cnc(CSc2cnc(NC(=O)C3CCNCC3)s2)o1", "Potency": "0.262 µM (active)"}, {"compound": "Nc1nc(Nc2ccc(S(N)(=O)=O)cc2)nn1C(=O)c1c(F)cccc1F", "Potency": "4.15 µM (active)"}, {"compound": "CN1CCC(CNc2ccc3ncc(-c4cccc(OC(F)(F)F)c4)n3n2)CC1", "Potency": "14.7 µM (active)"}, {"compound": "Cc1c(C)n(Cc2ccc(-c3ccccc3C(=O)O)cc2)c2ccc(C(=O)N[C@@H](C)c3ccc([N+](=O)[O-])cc3)cc12", "Potency": "inactive"}, {"compound": "CC[C@@H]1C(=O)N(C)c2cnc(Nc3ccc(C(=O)NC4CCN(C)CC4)cc3OC)nc2N1C1CCCC1", "Potency": "16.5 µM (active)"}, {"compound": "COC(=O)C1=C(C)NC(C)=C(C(=O)OCCN2CCN(C(c3ccccc3)c3ccccc3)CC2)C1c1cccc([N+](=O)[O-])c1", "note": "(stereo not given)", "Potency": "inactive"}, {"compound": "CC(C)CC(=O)Nc1n[nH]c2c1CN(C(=O)C1CCN(C)CC1)C2(C)C", "Potency": "1.04 µM (active)"}, {"compound": "COc1cc(C(=O)NS(=O)(=O)c2ccccc2C)ccc1Cc1cn(C)c2ccc(NC(=O)OC3CCCC3)cc12", "Potency": "inactive"}, {"compound": "Cc1ccc(C(=O)Nc2cccc(C(F)(F)F)c2)cc1-c1ccc2nc(NCCN3CCOCC3)ncc2c1", "Potency": "5.87 µM (active)"}, {"compound": "COc1cc(C(=O)N2CCC(N3CCN(C)CC3)CC2)ccc1Nc1ncc2c(n1)N(C)c1ccccc1C(=O)N2C", "Potency": "23.4 µM (active)"}]}]}
